The results in this text go back to PMC5540273 (PLoS ONE, 2017).

Molecules are shown by their SMILES.

Holding throughout (conditions): concentration: 1 μM, replicates: in singlicate; n = 1
For test [1], the system named is DDR2.
The subject of test [2] is T1, DLK.
T1 construct: gene MAP3K12

The test system of test [3] is T2, DMPK2.
T2 construct: gene CDC42BPG

Test [4] deals with DMPK.
The test system of test [5] is T3, DRAK1.
T3 construct: gene STK17A

Test [6] deals with T4, DRAK2.
T4 construct: gene STK17B

Test [7] deals with DYRK1A.
For test [8], the system named is DYRK1B.
For test [9], the system named is DYRK2.
In test [10] the test system is EGFR.
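Also: KINOMEscan kinase panel screen.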

Take `CC(=O)Nc1n[nH]c2ncc(-c3ccccc3)cc12` [SB-548492]: the “%Inh” value in test [1] is 11%; in [2], 0%; in test [3] it was 0%; in test [4] it was 0%; in [5], 20%; in test [6] it was 0%. Moreover, the “%Inh” value in test [7] is given as 32%; in test [8] it was 0%; in test [9], 24%; in test [10] it was 3%.

In the case of `O=C(Nc1ccccc1F)NC1CCN(c2ccnc(Nc3ccc(F)cc3)n2)C1` (centres unmarked) [GSK1379722], the “%Inh” value in test [1] was determined as 11%; in test [2] it was 23%; in test [3] it was 1%; in test [4] it was 0%; in test [5], 0%; in test [6] it was 0%. Moreover, the “%Inh” value in [7] was 19%; in [8], 22%; in test [9] it was 0%; in test [10], 0%.

For the molecule `Nc1nccc2scc(-c3ccc4c(c3)CCN4C(=O)Cc3cc(F)ccc3F)c12` [GSK2587663], the “%Inh” value is 1% in test [1]; 21% in test [2]; 13% in [3]; 0% in test [4]; 3% in [5]; 5% in test [6]. For the same molecule, the “%Inh” value in test [7] was determined as 0%; in [8], 12%; in test [9], 5%; in test [10], 21%.

Take `Fc1ccc(Nc2nccc(-c3c(-c4ccc(Cl)cc4)nn4ncccc34)n2)cc1F` [GW829058]: the “%Inh” value came out at 18% in test [1]; 20% in [2]; 0% in [3]; 21% in test [4]; 5% in [5]; 0% in test [6]. For the same molecule, the “%Inh” value in [7] turned out to be 0%; in test [8], 11%; in test [9], 40%; in [10] it was 24%.

Regarding `OCCOCCn1ccc2ncnc(Nc3ccc(Oc4cccc(Cl)c4)c(Cl)c3)c21`, the “%Inh” value in test [1], in test [2], in [3], in test [4], in test [5] and in test [6] was 0% in each case. Besides, the “%Inh” value in test [7] amounted to 0%; in test [8] it was 0%; in test [9], 0%; in [10] it was 100%.

As for `Cl.Fc1ccccc1COc1ccc(Nc2ncnc3ccc(-c4nnc(C(F)(F)F)o4)cc23)cc1Cl` [GW424170], the “%Inh” value is given as 18% in [1]; 11% in test [2]; 11% in [3]; 0% in test [4]; 4% in [5]; 0% in test [6]. The “%Inh” value in test [7] is 4%; in [8], 0%; in [9] it was 11%; in [10], 99.4%.

With `CCC(CC)(CC)n1cnc2c(N)ncnc21` [SKF-97620], the “%Inh” value came to 24% in test [1]; 0% in test [2]; 0% in test [3]; 7% in [4]; 7% in test [5]; 25% in test [6]. For the same molecule, the “%Inh” value is listed as 0% in test [7], 0% in test [8], 20% in test [9] and 0% in test [10].

Regarding `Clc1cccc(-c2nc(Nc3ccncc3)c3ccccc3n2)c1` [GW873004], the “%Inh” value in test [1] worked out at 32%; in test [2] it was 0%; in test [3], 84%; in [4], 4%; in test [5], 0%; in test [6] it was 10%. The “%Inh” value in test [7] is given as 12%; in [8] it was 57%; in test [9], 7%; in [10] it was 10%.

Consider `Cn1ccc2ncnc(Nc3ccc(Oc4cccc(Cl)c4)c(Cl)c3)c21`, for which the “%Inh” value in [1] worked out at 4%; in test [2], 0%; in [3], 5%; in test [4], 0%; in test [5], 4%; in [6], 1%. Moreover, the “%Inh” value is given as 22% in [7], 55% in test [8], 33% in [9] and 100% in [10].

For `CS(=O)(=O)CCNCc1ccc(-c2ccc3ncnc(Nc4ccc(OCc5ccccc5)c(Cl)c4)c3c2)o1.Cl` [GW574783], the “%Inh” value in test [1] was found to be 39%; in test [2], 25%; in [3] it was 2%; in test [4], 16%; in [5] it was 16%; in test [6] it was 0%. In addition, the “%Inh” value in test [7] is 0%; in test [8], 0%; in [9], 0%; in test [10] it was 100%.

Consider `Nc1nc(-c2ccc3c(N)n[nH]c3c2)cc(N2CCCCC2)n1` [GSK2228768], for which the “%Inh” value in [1] was determined as 0%; in [2], 0%; in [3], 0%; in test [4], 0%; in test [5], 93.1%; in test [6], 11%. In addition, the “%Inh” value is given as 18% in test [7], 0% in test [8], 58% in [9] and 3% in test [10].
